The list is a sample of the results.
aSyn UTR act: Activators working through SNCA 5'UTR binding (MLPCN); alpha-synuclein 5'UTR reporter, activators screen; activity score, % (tested at 7.5 µM), hits read low; 300,000 tested, 7.1% active; in the data active = activity score below about -60%
Numbers stand for hits; – = inactive.

SMILES	aSyn UTR act
CCn1c2ccccc2c2nc3cc(OC)c(OC)cc3nc21	-78.5
Cc1csc(NC(=O)Cc2ccc(Cl)cc2)n1	-81.4
S=C(Nc1ccccc1)Nc1ccc(OCc2ccc(Cl)cc2Cl)cc1	–
Clc1ccc(-n2ncc3c(NCC4CCCO4)ncnc32)cc1 (stereo not given)	-89
CN(C)c1ccc(/C=C2/SC(=O)N(CCN=C3NS(=O)(=O)c4ccccc43)C2=O)cc1	-66.0
CC(=O)Oc1ccc([C@@H]2COc3c(ccc4c3C=CC(C)(C)O4)C2)c(OC(C)=O)c1	-152.4
CC1=C/C(=C(/c2cc(C)c(O)c(Br)c2)c2ccccc2S(=O)(=O)O)C=C(Br)C1=O	–
CC/C(=N\NC(=O)c1ccoc1C)c1ccc(C)o1	-155
CNc1ncc(C(=O)c2ccc(Cl)cc2)s1	-124.2
O=C(CCc1nnc(-c2ccsc2)o1)N1CCc2c(Cl)cccc2C1	-65.3
Cc1nc2ccc(NC(=O)CS(=O)(=O)c3ccccc3)cc2s1	-101.1
O=C(Nc1ccc(N2CCOCC2)c(Cl)c1)c1ccc(Cl)cc1	-126.4
Cc1ccc(NC(=O)c2[nH]cnc2C(=O)NN)cc1	-65.1
Cc1cc(Cl)ccc1NC(=S)Nc1ccccn1	-90.9
O=C(Nc1nc(=O)c2ccccc2s1)c1ccc(Cl)cc1	-140.3
COC(=O)c1ccc(NC(=O)NC2CCCCC2)cc1	-117
N#C/C(=C1/CCCCCN1)c1nc2ccccc2[nH]1	-127.2
Cc1csc(NC(=O)c2ccc3c(=O)n4c(nc3c2)CCCCC4)n1	-138.9
COc1ccc2c(c1)NC(=O)CC(c1ccccc1)=N2	-72
C=CCn1c(Sc2ccccc2)nc2c1c(=O)[nH]c(=O)n2C	–
CCN1CCN(Cc2ccc(NC(=O)c3cc(NC(=O)c4cncc(-c5cccs5)c4)cc(OC)c3)cc2C(F)(F)F)CC1	–
Cc1ccc(NC(=O)CN2CCCCCC2)c(Br)c1	-204
Cc1sc(NC(=O)Nc2ccccc2)c(C(N)=O)c1C	-161.3
COc1cc2c(cc1NC(=O)COC(=O)[C@@H](NS(=O)(=O)c1cccc(Cl)c1)C(C)C)oc1ccccc12	-103.0
CC1(C)COC(/C=C/c2ccc([N+](=O)[O-])cc2)=N1	-93
SMILES	aSyn UTR act
C/C(=N\NC(=O)c1nnn(-c2nonc2N)c1C)c1ccc(OCc2ccccc2)cc1	-66.8
O=C(O)c1cccc(COc2ccc(CO)cc2Cl)c1	–
O=C(CSc1nnc(SCc2cccc3ccccc23)s1)N/N=C/c1c[nH]c2ccccc12	-78.2
COc1ccc(CCN2CCC(Nc3nc4ccccc4n3Cc3ccc(F)cc3)CC2)cc1	–
CCN(CC(=O)Nc1ccc2c(c1)OCCO2)C(=O)c1ccc(C(F)(F)F)cc1	-62.5
COc1ccc(C(=O)c2ccc(N(C)C)cc2)c2ccccc12	–
Cc1ccccc1NC1=C/C(=N\S(=O)(=O)c2cccs2)c2ccccc2C1=O	–
CC(=O)c1ccc(NC(=S)NC(=O)/C=C/c2ccccc2)cc1	-104
COc1c(OC(C)=O)ccc(/C=C/c2ccc3ccccc3n2)c1[N+](=O)[O-]	-209
O=C(CSc1nnc(-c2ccccc2)o1)N1CCCC1	-102
CNS(=O)(=O)c1ccc(NC(=S)Nc2ccc3c(c2)OCO3)cc1	-129
Cc1n[nH]c(C)c1CCOc1ccc(C(C)C)cc1	-84
COCCCNC(=O)CCC(=O)Nc1ccc2nc(N3CCOCC3)cc(C)c2c1	-86.0
Fc1ccccc1/C=N/Nc1ccc(Cl)nn1	-109.7
Nc1nc2ccc(NC(=O)c3ccco3)cc2s1	-116.0
CCOc1ccc(-c2noc(-c3cccnc3)n2)cc1OC	-95
CCc1cc2c(=O)[nH]c(-c3ccccn3)nc2s1	–
Cc1cccc(OCCCn2c(CO)nc3ccccc32)c1	-84.4
COc1ccc(COc2cccc(C=O)c2)cc1	-68.7
Cc1nc2ccc(-c3ccccc3)cc2o1	-79.1
CC1(C)N=C(N)N=C(N)N1c1ccc(Oc2ccc(Cl)cc2)c(Cl)c1	–
CC/C(=N\NC(=O)c1ccc(N(C)C)cc1)c1ccccc1	-72
COc1cccc(NC(=O)C(=O)N/N=C(\C)CC(=O)Nc2ccc(NC(C)=O)cc2)c1	-195.9
O=C(/C=C/c1ccccc1)NC1CC2CCC1C2 (stereo not given)	-110.2
COc1ccc(/C=C/C(=O)Nc2cccc(S(=O)(=O)NC3=NCCCCC3)c2)cc1	-67.4
SMILES	aSyn UTR act
CCOc1ccc(C(=O)Nc2ccc(Cl)cn2)cc1Cl	-182.0
CCOC(=O)Cc1ccc(NC(=O)c2ccc(C(C)(C)C)cc2)cc1	–
Cc1ccc(OCC(=O)c2cc(C)n(C3CC3)c2C)c([N+](=O)[O-])n1	-94.0
CCOC(=O)c1csc(NC(=O)c2ccccc2)n1	-157.6
O=C(/C=C/c1ccccc1Cl)NNC(=O)c1cccs1	-82.9
Cc1cccc(NC(=S)N/N=C/c2c[nH]c3ccccc23)c1	-64.9
O=C(CSc1nc2ccccc2s1)Nc1ccc2c(c1)oc1ccccc12	-80.2
Cc1cc(=O)[nH]c(N/N=C/c2ccc(Br)s2)n1	-119
Cc1ccccc1NC(=S)N=Nc1c(O)n(C)c2ccc(S(=O)(=O)N3CCOCC3)cc12	–
Cc1ccc(N2C(=O)[C@@H]3Cc4ccccc4CN3C2=O)cc1	-71
O=C(Nc1ccccc1)Nc1ccccn1	-125.7
COc1ccc2[nH]c3c(NCCCN4CCCC4=O)ncnc3c2c1	-96
Nc1nn2cc(-c3ccc(Br)cc3)nc2c2ccccc12	-164.5
CCCCNc1nc2cccnc2s1	-78
O=C(CCl)Nc1cccc(S(=O)(=O)NC2=NCCC2)c1	-180.0
Cc1nc(-n2[nH]c3c(c2=O)CCCC3)[nH]c(=O)c1Cc1ccccc1	–
O=[N+]([O-])c1cc(/C=N/N2CCCCC2)ccc1Cl	-89
N/C(=N\OC(=O)c1ccccc1Br)c1cccc([N+](=O)[O-])c1	-77
CC(=O)NC(=S)Nc1sc2c(c1C(N)=O)CCC(C)C2 (stereo not given)	-83.3
S=c1[nH]cnc2sc(-c3ccccc3)cc12	-71.3
Cc1nc(N)sc1-c1csc(Nc2cccc(O)c2)n1	-79
COc1ccc2nc(Nc3nc(C)c(C(C)=O)s3)sc2c1	-186.3
Cc1c(/C=C/C(=O)c2ccccc2)cnn1C	-123
CCn1cc(C(=O)NCCCN(C)C)c(=O)c2cc(F)c(N3CCN(C)CC3)cc21	-64.7
CN(C)c1ccc(N=Cc2nc(-c3ccccc3)oc2OC(=O)c2cccc(Br)c2)cc1	-166
SMILES	aSyn UTR act
CN(C)c1ccc(-c2nc3cc(N)ccc3o2)cc1	–
O=C(O)/C(=C\C(=O)c1ccccc1)Nc1ccccc1	-91
CCn1c(C)cc(O)c(C(=O)Nc2cccc(Cl)c2)c1=O	-95.6
COc1ccc(C(=O)NCCn2ccc3ccccc32)c(OC)c1	-89.8
Cc1nn(-c2ccc(Cl)c(Cl)c2)c(=O)c2ccccc12	-64
COc1cccc(-c2cc(C(=O)N3CCCc4ccccc43)no2)c1	-125.8
CCN(CC)C(=O)COc1ccc(-c2ccccc2)cc1	-116
CC(=O)c1c(C)[nH]c(C(=O)OCc2ccccc2F)c1C	-100.7
COC(=O)c1ccc(COc2ccc(/C=N/N3CCN(C)CC3)cc2)cc1	-126.7
Clc1ccc(-c2n[nH]c3c2Cc2ccccc2-3)cc1Cl	-66.3
CC(=O)c1cccc(NC(=O)Nc2ccccc2)c1	-95.8
O=C(Nc1ccc2ncccc2c1)c1cccc(Br)c1	-375
CC1(C)CC(=O)C/C(=N/Nc2nc3ccccc3s2)C1	-66.8
O=c1oc2ccccc2cc1-c1nnc(NCc2ccco2)s1	-131
CC(=O)Oc1ccc(Cl)cc1/C=C/c1ccc2ccccc2n1	-259
CCc1ccc(C(=O)Nc2cc(C)ccc2F)s1	-143.0
COC(=O)c1cc(-c2ccccc2)sc1N	-77
CC1CC1C(=O)Nc1nc2ccc(Cl)cc2s1 (stereo not given)	-134
CC(C)(C)C1CCC(OC(=O)c2cncc(Br)c2)CC1 (stereo not given)	-123.4
COC(=O)c1ccc(NC(=O)c2ccc3nsnc3c2)cc1	-111
